# Source: the supplement of paper PMC8728848
# The full list was thinned out, with the strongest signals kept by preference.
# System: Gal6S(b1-4)GlcNAc6S
# Assay: glycan array binding signal (z-score within array); higher = stronger binding
# Details: glycan notation: IUPAC condensed, linker removed
# How it was run: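 The binding signal is a Z-score computed within each array. Data were drawn from 3228 arrays in the Consortium for Functional Glycomics database, restricted to those with a known protein sequence. Scores were averaged over arrays of the same protein sequence at different concentrations or buffers, and over linkers, and negative values can be taken as non-binding.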
row,Substance,glycan array binding signal (z-score)
1,"Wza (Escherichia coli), P0A930",0.571
2,AgI/II Vhelical-GFP (Streptococcus mutans),2.17
3,Epa22,12.6
